Assay results taken from PubChem BioAssay (EPA / NIEHS).
Several values for one entry are separate records, joined by “and”; a condition that tells them apart may be missing. Equal values may be shown once. Results filed as inconclusive are left out. Activity calls are given as the source filed them. The calls were made as follows, unless noted: active = hit-call score of the fitted dose curve at least 0.9, where 1 is the maximum; inconclusive = response in the unintended direction; inactive = score below 0.9.

Legend:
[1] = target: Estrogen receptor beta (Homo sapiens) (UniProt Q92731); assay: OT_ER_ERbERb_1440: Odyssey Thera (OT) 24-hour HEK293T Protein-Complementation Assay for Estrogen Receptor-beta/-beta Homodimer (AID 2283380);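 also: scored as signal increase over DMSO baseline for both agonists and antagonists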
Procedure, shortened: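 HEK293T cells stably expressing ER beta LBD (aa 310-547) homodimer fragment-complementation reporter, dosed 24 h. Cells formaldehyde-fixed, Draq5-stained; gain in nuclear (agonist) or nuclear plus cytoplasmic (antagonist) fluorescence versus DMSO read by laser scanning cytometry.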

[2] = target: Estrogen receptor (Homo sapiens) (UniProt P03372); assay: OT_ERa_GFPERaERE_0480: Odyssey Thera (OT) 8-hour HeLa Transcription Induction Assay for Estrogen Receptor (AID 2283381; active = hit-call score of the fitted dose curve at least 0.9, where 1 is the maximum; inactive = score below 0.9)
Procedure, shortened: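 Fluorescent reporter signal, imaged by microscopy and scored with image-analysis algorithms, was taken 8 h after chemical dosing of HeLa cells; activity was fitted upward relative to DMSO.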

[3] = target: Estrogen receptor (Homo sapiens) (UniProt P03372); assay: OT_ERa_GFPERaERE_0120: Odyssey Thera (OT) 2-hour HeLa Transcription Induction Assay for Estrogen Receptor (AID 2283382)
Procedure, shortened: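 HeLa, 384-well, 2 h chemical exposure; GFP reporter induction (ERE), fluorescence microscopy; high content image analysis; positive fitting direction vs DMSO.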

[4] = target: Bile acid receptor (Homo sapiens) (UniProt Q96RI1); assay: OT_FXR_FXRSRC1_0480: Odyssey Thera (OT) 8-hour HEK293T Protein-Complementation Assay for Farnesoid X receptor/SRC-1 Co-activator (AID 2283383)
Procedure, shortened: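 Human kidney HEK293T cells carried FXR/SRC-1 fragment-complementation constructs. Compounds were added and incubated 8 h. Reporter reassembly upon receptor–co-activator interaction was then quantified by fluorescence, with curves fitted in the positive direction relative to DMSO.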

[5] = target: Bile acid receptor (Homo sapiens) (UniProt Q96RI1); assay: OT_FXR_FXRSRC1_1440: Odyssey Thera (OT) 24-hour HEK293T Protein-Complementation Assay for Farnesoid X receptor/SRC-1 Co-activator (AID 2283384)
Procedure, shortened: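 Compounds are applied to human kidney HEK293T cells expressing bait and prey fused to reporter protein fragments; after 24 h, reconstituted reporter fluorescence is measured. Activity is fitted as signal gain over DMSO.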

[6] = target: Retinoic acid receptor RXR-alpha (Homo sapiens) (UniProt P19793); assay: OT_NURR1_NURR1RXRa_0480: Odyssey Thera (OT) 8-hour HEK293T Protein Complementation Assay for Nurr1/retinoid X receptor (RXR) (AID 2283385)
Procedure, shortened: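 8 h compound exposure, HEK293T; Nurr1/RXRα fragment complementation; fluorescence intensity; positive fitting direction vs DMSO baseline.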

Chain of Bile acid receptor (Homo sapiens) (Q96RI1 whole entry, looked up, the tested form may be a part): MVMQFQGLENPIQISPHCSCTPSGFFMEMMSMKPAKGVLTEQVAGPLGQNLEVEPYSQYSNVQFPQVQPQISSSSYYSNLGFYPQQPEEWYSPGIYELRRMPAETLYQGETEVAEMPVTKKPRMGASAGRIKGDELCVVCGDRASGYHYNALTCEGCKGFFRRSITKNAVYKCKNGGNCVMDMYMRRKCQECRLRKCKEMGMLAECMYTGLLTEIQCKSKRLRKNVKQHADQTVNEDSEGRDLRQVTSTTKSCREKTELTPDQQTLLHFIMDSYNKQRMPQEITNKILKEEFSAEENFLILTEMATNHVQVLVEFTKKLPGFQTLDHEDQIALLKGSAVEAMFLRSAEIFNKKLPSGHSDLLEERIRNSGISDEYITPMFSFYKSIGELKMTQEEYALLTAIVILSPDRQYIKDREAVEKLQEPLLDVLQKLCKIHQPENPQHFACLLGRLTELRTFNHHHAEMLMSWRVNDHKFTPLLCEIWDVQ
Chain of Estrogen receptor (Homo sapiens) (P03372 whole entry, looked up): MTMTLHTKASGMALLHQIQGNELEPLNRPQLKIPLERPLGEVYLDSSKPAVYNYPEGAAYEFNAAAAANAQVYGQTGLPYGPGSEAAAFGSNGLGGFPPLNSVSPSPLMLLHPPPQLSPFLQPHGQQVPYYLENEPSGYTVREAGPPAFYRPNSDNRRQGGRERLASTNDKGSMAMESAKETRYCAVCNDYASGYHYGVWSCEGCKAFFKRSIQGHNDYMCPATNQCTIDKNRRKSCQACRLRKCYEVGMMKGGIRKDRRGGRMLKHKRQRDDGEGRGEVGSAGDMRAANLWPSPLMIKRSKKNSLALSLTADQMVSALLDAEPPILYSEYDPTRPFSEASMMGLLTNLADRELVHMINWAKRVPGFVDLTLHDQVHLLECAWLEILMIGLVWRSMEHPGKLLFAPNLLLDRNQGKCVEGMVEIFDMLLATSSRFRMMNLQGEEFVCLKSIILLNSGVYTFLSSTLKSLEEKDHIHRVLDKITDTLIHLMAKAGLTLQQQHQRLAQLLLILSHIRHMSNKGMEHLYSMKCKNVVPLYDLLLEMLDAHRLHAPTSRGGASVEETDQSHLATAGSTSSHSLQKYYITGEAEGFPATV
Chain of Retinoic acid receptor RXR-alpha (Homo sapiens) (P19793 whole entry, looked up, the tested form may be a part): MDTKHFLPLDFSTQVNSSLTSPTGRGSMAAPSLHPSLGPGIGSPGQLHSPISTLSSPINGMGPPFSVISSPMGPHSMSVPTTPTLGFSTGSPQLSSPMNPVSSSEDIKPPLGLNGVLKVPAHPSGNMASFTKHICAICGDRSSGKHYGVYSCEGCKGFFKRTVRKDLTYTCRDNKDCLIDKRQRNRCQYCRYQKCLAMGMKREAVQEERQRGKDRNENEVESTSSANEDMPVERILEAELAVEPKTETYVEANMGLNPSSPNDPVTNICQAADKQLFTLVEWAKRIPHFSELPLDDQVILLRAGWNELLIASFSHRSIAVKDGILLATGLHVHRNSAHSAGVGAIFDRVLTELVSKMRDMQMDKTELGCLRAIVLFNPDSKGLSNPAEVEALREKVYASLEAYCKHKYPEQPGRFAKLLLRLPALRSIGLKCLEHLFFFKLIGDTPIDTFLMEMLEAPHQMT
Chain of Estrogen receptor beta (Homo sapiens) (Q92731 whole entry, looked up, the tested form may be a part): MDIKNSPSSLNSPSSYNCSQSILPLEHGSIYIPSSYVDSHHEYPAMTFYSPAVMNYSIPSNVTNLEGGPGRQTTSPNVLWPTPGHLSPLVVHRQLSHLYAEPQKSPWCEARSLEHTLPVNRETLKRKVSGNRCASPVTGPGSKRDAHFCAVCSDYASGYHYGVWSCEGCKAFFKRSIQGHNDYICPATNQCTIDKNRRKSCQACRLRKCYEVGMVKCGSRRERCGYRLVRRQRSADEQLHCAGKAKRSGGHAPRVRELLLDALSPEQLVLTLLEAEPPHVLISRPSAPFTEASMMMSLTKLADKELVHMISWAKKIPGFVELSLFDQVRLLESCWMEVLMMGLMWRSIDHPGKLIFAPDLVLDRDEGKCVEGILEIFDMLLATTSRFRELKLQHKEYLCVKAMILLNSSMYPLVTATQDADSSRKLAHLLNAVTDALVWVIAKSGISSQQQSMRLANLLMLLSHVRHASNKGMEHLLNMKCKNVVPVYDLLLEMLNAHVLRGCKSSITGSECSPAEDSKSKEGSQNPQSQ

COc1ccc(C(=O)Nc2nc3ccccc3c(NCc3ccccc3)c2C#N)cc1
outcome [1]: inactive
outcome [2]: inactive
outcome [3]: inactive
outcome [4]: inactive
AC50 [5]: 14.4 µM (active)
AC50 [6]: 9.26 µM (active)

Nc1nc(Cl)nc2c1ncn2[C@H]1C[C@H](O)[C@@H](CO)O1
AC50 [4]: 15.2 µM (active)
AC50 [5]: 21.1 µM (active)
AC50 [6]: 50 µM (active) and 41.2 µM (active)

Cc1cn([C@H]2C=C[C@@H](CO)O2)c(=O)[nH]c1=O
outcome [1]: inactive
outcome [4]: inactive
outcome [6]: inactive

CCCCc1nc2cccnc2n1Cc1ccc(-c2ccccc2-c2nnn[nH]2)cc1
outcome [1]: inactive
outcome [2]: inactive
outcome [3]: inactive
AC50 [4]: 60.8 µM (active)
AC50 [5]: 78.2 µM (active)

CCCCC(CC)CO (configuration not stated)
outcome [1]: inactive
outcome [4]: inactive
outcome [5]: inactive

CC(COCC(C)OC(=O)c1ccccc1)OC(=O)c1ccccc1 (configuration not stated)
outcome [1]: inactive
AC50 [4]: 19.4 µM (active)
outcome [5]: inactive

CS(=O)(=O)c1ccc([C@@H](C[C@H]2CCC(=O)C2)C(=O)Nc2cnccn2)cc1Cl
outcome [1]: inactive
outcome [2]: inactive
outcome [3]: inactive
outcome [6]: inactive

CC(C)c1cccc(C(C)C)c1
outcome [2]: inactive
outcome [3]: inactive
outcome [4]: inactive
outcome [6]: inactive

CC(=O)CC(c1ccccc1)c1c(O)c2ccccc2oc1=O (configuration not stated)
outcome [6]: inactive

CN(C)CCCN(C)CCCN(C)C
outcome [1]: inactive
outcome [2]: inactive
outcome [3]: inactive
outcome [5]: inactive

COC(=O)CCC(=O)OC
outcome [2]: inactive
outcome [3]: inactive
outcome [4]: inactive
outcome [5]: inactive

CC1(C)C(=O)NC(=O)N1CO
AC50 [1]: 57.3 µM (active)
outcome [2]: inactive
outcome [3]: inactive
outcome [6]: inactive

N[C@@H](Cc1c[nH]c2ccccc12)C(=O)O
outcome [1]: inactive
outcome [6]: inactive

O=C1c2c(O)cccc2Cc2cccc(O)c21
outcome [4]: inactive
outcome [5]: inactive

CC(=O)OC1CC(C)OC(C)O1 (configuration not stated)
outcome [1]: inactive
outcome [4]: inactive

C=CCc1ccc(OC)c(OC)c1
outcome [1]: inactive
outcome [4]: inactive
outcome [5]: inactive

CCCCCCC(CCCCCCCCCCC(=O)OCC(COC(C)=O)OC(C)=O)OC(C)=O (configuration not stated)
outcome [1]: inactive
outcome [2]: inactive
outcome [3]: inactive
outcome [4]: inactive
outcome [5]: inactive

CC(C)COC(=O)CCCCC(=O)OCC(C)C
outcome [4]: inactive
outcome [5]: inactive

Cc1ccc(C(C)(C)C)c(O)c1
outcome [1]: inactive
outcome [2]: inactive
outcome [3]: inactive
AC50 [4]: 60.6 µM (active)
AC50 [5]: 80.5 µM (active)

O=C(O)c1cccnc1
outcome [1]: inactive
outcome [5]: inactive

CC(C)c1cccc(C(C)C)c1NC(=O)NS(=O)(=O)c1cc(C(C)(C)O)co1
outcome [1]: inactive
outcome [4]: inactive
outcome [5]: inactive
outcome [6]: inactive

NC1CCCCC1
outcome [1]: inactive
outcome [2]: inactive
outcome [3]: inactive
outcome [6]: inactive

CCCCCCC(C=O)=Cc1ccccc1
outcome [1]: inactive
AC50 [4]: 50 µM (active)
outcome [5]: inactive

CC(=O)S[C@H](C(=O)N[C@H]1Cc2ccccc2[C@H]2CCC[C@@H](C(=O)O)N2C1=O)C(C)C
outcome [4]: inactive

O=C(O)c1[nH]n(-c2ccc(S(=O)(=O)O)cc2)c(=O)c1N=Nc1ccc(S(=O)(=O)O)cc1
outcome [2]: inactive
outcome [3]: inactive
outcome [5]: inactive
